Tau FP inhib – tau fibrillization inhibition (FP); P10636; K18 P301L tau heparin fibrillization, Alexa594 FP, 6 h; Potency, µM (doses to about 57.7 µM), for the others: at the top dose activity, negative = inhibition, most hits filed as inhibitors; 280,000 compounds, 0.39% hits; note: potency is the fitted concentration of half-maximal effect; nearly all actives have a fitted effect of over 55% in size
Target sequence (P10636 561-689 P618L limits assumed): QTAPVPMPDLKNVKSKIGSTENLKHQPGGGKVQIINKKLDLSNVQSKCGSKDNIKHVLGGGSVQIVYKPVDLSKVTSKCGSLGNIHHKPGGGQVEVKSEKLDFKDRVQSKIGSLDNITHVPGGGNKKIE
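Human tau K18 […] P301L fragment, 15 uM unlabeled plus 0.24 uM Alexa 594-labeled tau (final), with compound and 20 uM heparin in 100 mM sodium acetate pH 7; 6 hr at 37 C, then Alexa 594 FP read.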
FBPA coupling cs – inhibits coupling enzyme system, counter-screen for aldolase hits. coupling enzyme system counterscreen, AmpLite Red fluorescence. activity change, negative = inhibition, % at 58.2 µM, hits read low. 290,000 compounds, 0.67% hits; in the data active = activity change below about -30%
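Counterscreen of the coupled detection system alone, without aldolase: glyceraldehyde-3-phosphate coupling enzymes plus AmpLite Red readout. Compounds at 57.5 uM final, 10 min RT preincubation, 20 min RT reaction, fluorescence 525/598 nm.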
Tau fluor cs – counter-screen for tau fibril formation inhibitors; 280,000 compounds, 0.93% hits; Potency, µM (titrated, usually from 57.7 µM), inactives show top-dose activity change, negative = decrease; tau K18 P301L Alexa594 fluorescence, heparin fibrillization; note: potency is the fitted concentration of half-maximal effect; nearly all actives have a fitted effect of over 55% in size
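Human tau K18 P301L (15 uM unlabeled, 0.24 uM Alexa 594-labeled) in 100 mM sodium acetate pH 7 with 20 uM heparin, 6 hr at 37 C. ThT 30 uM added, 1 hr ambient; Alexa 594 FP and total fluorescence read at 555/632 nm.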
USP1-UAF1 inh – inhibitors of human USP1/UAF1 deubiquitinase. O94782. recombinant USP1/UAF1, Ub-Rhodamine cleavage fluorescence. Potency, µM (series often up to 57.1 µM), inactives show top-dose activity change, negative = inhibition, usual class: inhibitors. 390,000 compounds, 0.23% hits; note: potency is the fitted concentration of half-maximal effect; nearly all actives have a fitted effect of over 60% in size
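USP1/UAF1 complex at 1 nM was preincubated with compound for 15 min at room temperature, then Ub-Rho substrate (150nM final) was added. Fluorescence (480/540 nm) was read kinetically, 6 reads every 60 seconds.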
Tau ThT inhib – tau fibrillization inhibition (ThT binding); AID 1460; 270,000 compounds, 2.1% hits; P10636; Potency, µM (top dose mostly 57.4 µM), without a hit: at the top dose activity, negative = inhibition, most hits filed as inhibitors; recombinant tau K18 P301L, heparin-induced fibrillization, ThT fluorescence; note: potency is the fitted concentration of half-maximal effect; nearly all actives have a fitted effect of over 55% in size
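ThT emission at 510 nm, taken 1 hr after adding 30 uM dye, quantifies aggregates formed when 20 uM heparin acts on human tau K18 P301L for 6 hr at 37 C.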
Active calls of the source: *; ? = inconclusive; nt = no result given; ! = not active in a repeat; [ ] = another dose, or the depositor's remark. Sampled rows, rich in hits. Any-hit rate of the full collection: about 2.3%. Unless noted, calls come from the whole dose curve; as a rule, active = well fitted curve in the direction sought with a large enough effect; inconclusive = small, poorly fitted or top-dose-only effect, or another doubt; inactive = no such curve, though single readings can be large; an effect the other way counts as inactive or inconclusive. % is set by controls: 0 for no effect and ±100 for the full control effect.

SMILES	Tau FP inhib	FBPA coupling cs	Tau fluor cs	USP1-UAF1 inh	Tau ThT inhib
COc1ccc(/C=C2\SC(=O)N(CC(=O)Nc3cccnc3)C2=O)cc1OC	-5%	-2	-14%	-19%	-15%
CCc1ccc(OCC(=O)Nc2ncn[nH]2)c(Br)c1	-9%	nt	-1%	-1%	0%
C=CCNC(=S)N/N=C/c1ccc(-c2ccc(OC)cc2)o1	9%	0	20µM*[quencher]	-4%	?
S=C(NCc1ccc(Cl)c(Cl)c1)Nc1ccc2c(c1)OCO2	?	2	16µM*[quencher]	-9%	?
O=C(Nc1cccc(C(F)(F)F)c1)c1ccc2snnc2c1	-4%	nt	-1%	-28%	7%
COc1ccc(/C=C/C(=O)Nc2ccc3nc(N4CCC(C)CC4)cc(C)c3c2)cc1OC	13%	nt	3.5µM*[quencher]	?	3.5µM*
COc1cc(NC2=Nc3cccc4cccc2c34)cc(OC)c1OC	2%	-13	6%	-10%	3%
CCOC(=O)c1cnc2ccc(Cl)cc2c1Nc1ccc(S(=O)(=O)Nc2ncccn2)cc1	-1%	-8	-7%	-23%	?
Cc1ccccc1C(=O)N1CCN(c2ccc(NC(=O)c3ccc([N+](=O)[O-])o3)cc2)CC1	nt	0	nt	-15%	nt
O=C(O)c1cccc(N/N=C/c2cccnc2)c1	6%	-1	1%	-12%	?
CC1=C(C#N)C(c2cccnc2)C2=C(N1)c1ccccc1C2=O (centres undefined)	-10%	1	-14%	-1%	?
Cc1cc([N+](=O)[O-])nn1CCCC(=O)Nc1cc(Oc2ccccc2)cc([N+](=O)[O-])c1	11%	-1	10µM*[quencher]	-19%	-10%
COc1ccccc1-n1c(C)c2c(OC)cccc(=O)c2c1C	-4%	0	-9%	-11%	?
COc1cccc(NC(=O)Nc2ccc(Cc3ccncc3)cc2)c1	?	0	16µM*[quencher]	-17%	-2%
O=C(Nc1ccccc1)Nc1ccc2snnc2c1	?	-5	?	-16%	?
CSc1nnc(SC)nn1	1%	1	-1%	nt	0%
COc1ccc(CNc2ccncc2)c(OC)c1OC	nt	nt	nt	-11%	nt
Cc1cccc(NC(=O)c2c(NC(=O)C(F)(F)F)sc3c2CCCCC3)c1	11%	nt	?	-16%	16µM*
Cc1cc(N2CCC(C)CC2)nc2ccc(NC(=O)/C=C/c3cccc(Cl)c3)cc12	24%	nt	14µM*[quencher]	-24%	6.3µM*
COc1ccccc1CN=Cc1[nH]c2ccc(Br)c(Cl)c2c1O	1%	-44*	-20%	-15%	?
COc1cccc(NC(=O)CSc2nc3ccc(NC(=O)c4ccco4)cc3s2)c1	?	nt	16µM*[quencher]	?	9%
O=c1oc2c(O)c(O)cc3c(=O)oc4c(O)c(O)cc1c4c23	?	-79*!	?	?	14µM*
CCCc1[nH]nc2c1C(c1cccnc1)C(C#N)=C(N)O2 (centres undefined)	?	3	?	-12%	18µM*
O=C1N/C(=C\c2ccc(O)cc2)C(=O)c2ccccc21	-4%	-31*	-28%	28µM*	?
COc1cc(/C=C2\CC/C(=C\c3cc(OC)c(O)c(OC)c3)C2=O)cc(OC)c1O	?	-34*	14µM*[quencher]	-6%	6.3µM*
SMILES	Tau FP inhib	FBPA coupling cs	Tau fluor cs	USP1-UAF1 inh	Tau ThT inhib
O=C(Nc1ccc(N2CCOCC2)cc1)Nc1ccc2nc(-c3ccco3)c(-c3ccco3)nc2c1	-3%	-11	6%	-13%	9%
COc1cccc(CNc2ccccn2)c1O	nt	1	nt	-15%	nt
COc1cc(OC)c(NC2=CC(=O)C(=O)c3ccccc32)cc1Cl	nt	-50*	nt	18µM*	nt
CN(C)CCCNc1cc(C(C)(C)C)nc2c(-c3ccccc3)cnn12	?	-7	22µM*[quencher]	-7%	?
O=C(Nc1ccc(Cl)cc1)/C(=C/c1ccc([N+](=O)[O-])cc1)c1nc2ccccc2s1	?	2	-25%	nt	14µM*
CCC(C)C1=CC(=Nc2c(C)n(C)n(-c3ccccc3)c2=O)C=C(C(C)CC)C1=O (centres undefined)	2%	-27	-22%	-15%	?
Cc1cn2c(=O)c(S(=O)(=O)N3CCN(c4cc(Cl)ccc4C)CC3)c(C)nc2s1	-4%	nt	-8%	-24%	-6%
COC(=O)c1cc(Nc2cc(C)c3c(O)cccc3n2)cc(C(=O)OC)c1	?	0	?	-3%	nt
CC(=O)Nc1ccc(NCc2nnc3n2CCCCC3)cc1	8%	nt	2%	-23%	3%
CC(C)CC(=O)NC(=S)Nc1cccc2nsnc12	-3%	-16	-15%	-25%	?
CCOC(=O)c1c(NC(=O)C2CC2)sc(C)c1CC	?	-4	-22%	-15%	28µM*
Cc1cccc2cc(C(c3nnnn3Cc3ccc4c(c3)OCO4)N3CCCC3)c(=O)[nH]c12 (centres undefined)	-1%	-19	-3%	-15%	-6%
CCN(CC)c1ccc(/C=N/NC(=O)c2ccc3nc[nH]c3c2)c(O)c1	3%	-7	14µM*[quencher]	-13%	nt
Cc1ccc2onc(CC(=O)Nc3cc(F)ccc3F)c2c1	-1%	nt	0%	?	-6%
CC1(C)OC(C)(C)/C(=C/Nc2ccc(O)cc2)C1=O	?	-44*	?	?	14µM*
CCc1ccc(OCC(=O)NC2CC(C)(C)NC(C)(C)C2)cc1	-5%	0	-10%	-12%	13µM*
N#CC1=C(N)OC2=C(C(=O)CCC2)C1c1ccccc1 (centres undefined)	-2%	-3	-5%	-8%	-7%
Clc1ccc2c(c1)c1cc(Cl)ccc1n2CN1CCOCC1	13µM*	-1	?	-9%	?
O=C(NN=C1CCCC1)c1ccc(Cl)cc1	nt	3	nt	-21%	nt
COc1ccc(CNC(=O)CSc2ncc(S(=O)(=O)c3ccc(Br)cc3)c(=O)[nH]2)cc1	4%	nt	-4%	-21%	-6%
Cc1ccc(-c2nn3c(=O)cc(CN4CCN(C(=O)/C=C/c5ccccc5)CC4)nc3s2)cc1	-5%	nt	1%	-6%	?
Cc1[nH]n(-c2ccc(Br)cc2)c(=O)c1C=Nc1ccc(S(=O)(=O)Nc2nccs2)cc1	-13%	-1	?	-21%	16µM*
O=C1/C(=C/C=C/c2ccco2)SC(=S)N1NS(=O)(=O)c1ccccc1	16µM*	-5	?	?	nt

Source: PubChem BioAssay
